Source: PubChem BioAssay AID1347420 (Sanford-Burnham Center for Chemical Genomics, 2020)
“And” between values parts separate entries of the source, which are not always exact repeats. Equal values may be shown once. Out of some 1,300 compounds screened, about 980 (75%) were called active. Another 4% or so got no clear call; they are omitted. The list shows a part of the results. Values without a mark were called inactive.

The compounds below were run against Sulfhydryl oxidase 1 (Homo sapiens) (UniProt O00391) (assay: inhibition of human sulfhydryl oxidase QSOX1 – biochemical, HyperBlu H2O2 luminescence, HTS, primary screen (AID 1347420; note: values above 100% were filed as inconclusive)). Details: recombinant QSOX1, HyperBlu H2O2 luminescence, at 12.5 µM, active compounds read high; active = any value above zero unless noted.
Sulfhydryl oxidase 1 (Homo sapiens), sequence (O00391 whole entry, looked up): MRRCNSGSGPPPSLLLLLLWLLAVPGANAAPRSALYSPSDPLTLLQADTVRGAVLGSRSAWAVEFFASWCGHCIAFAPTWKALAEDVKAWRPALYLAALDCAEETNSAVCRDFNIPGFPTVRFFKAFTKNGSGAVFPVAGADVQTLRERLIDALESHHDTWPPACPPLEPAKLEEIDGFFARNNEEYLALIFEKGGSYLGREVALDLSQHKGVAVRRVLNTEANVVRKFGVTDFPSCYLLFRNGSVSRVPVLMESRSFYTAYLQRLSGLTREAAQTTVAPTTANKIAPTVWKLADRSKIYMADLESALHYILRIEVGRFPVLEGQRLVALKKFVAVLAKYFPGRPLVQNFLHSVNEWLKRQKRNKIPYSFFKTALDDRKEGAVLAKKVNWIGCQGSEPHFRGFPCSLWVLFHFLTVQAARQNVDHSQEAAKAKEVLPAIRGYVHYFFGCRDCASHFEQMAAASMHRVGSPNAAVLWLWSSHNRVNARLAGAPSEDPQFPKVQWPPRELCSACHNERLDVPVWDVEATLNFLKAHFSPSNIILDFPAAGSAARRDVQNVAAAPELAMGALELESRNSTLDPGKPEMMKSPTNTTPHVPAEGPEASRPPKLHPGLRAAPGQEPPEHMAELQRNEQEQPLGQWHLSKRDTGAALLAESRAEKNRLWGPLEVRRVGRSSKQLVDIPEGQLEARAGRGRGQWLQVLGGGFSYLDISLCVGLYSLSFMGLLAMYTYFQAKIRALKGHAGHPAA
Compound O=c1[nH]c2ccccc2n1C1CCN(CCCC(c2ccc(F)cc2)c2ccc(F)cc2)CC1 has an inhibition of -0.3% [setting not given].
NC(=O)CI gave an inhibition of -4.6%.
For CC(C)[C@H]1CN[C@H](C(=O)O)[C@H]1CC(=O)O, the inhibition was 23.9% (active).
For CCNC(=O)[C@H]1O[C@@H](n2cnc3c(N)ncnc32)C(O)[C@H]1O (stereo not given in full), the inhibition was 1.2% (active).
For O=C(O)[C@@H]1CCN1, the inhibition was 18.9% (active).
For c1ccc2c(N3CCNCC3)cccc2c1, the inhibition was 3% (active).
In the case of CCCN1CC[C@@H]2c3cc(O)ccc3CC[C@@H]21, the inhibition is reported as 18.3% (active).
O=C1NCN(c2ccccc2)C12CCN(CC1COc3ccccc3O1)CC2 (stereo not given) was tested, and the inhibition was 5.7% (active).
For Cc1cccc(C)c1NC(=O)CN1CCCC1=O, the inhibition was 13.4% [setting not given] (active).
NC(=O)c1ccc(OCC(O)CN2CC=C(c3ccc(F)cc3)CC2)cc1 (stereo not given) showed an inhibition of -3.1%.
CC(C)(O)[C@@H]1[C@H]2OC(=O)[C@@H]1[C@]1(O)C[C@H]3O[C@]34C(=O)O[C@H]2[C@]14C (tested in a mixture with another compound) was tested, and the inhibition was 14.8% (active).
In the case of COc1ccc(CNC(=O)/C=C/c2ccc3[nH]cc(CCN(C)C)c3c2)cc1, the inhibition is reported as 4.8% [setting not given] (active).
With Clc1ccc(N2CC3CCC(C2)N3)nn1 the inhibition was 25.6% (active).
In the case of O=C(O)Cc1cnc[nH]1, the inhibition is reported as 5.5% (active).
In the case of C/C=C(/C)C(=O)O[C@H]1C(C)=C2[C@H]([C@@H]1OC(=O)CCCCCCC)[C@@](C)(OC(C)=O)C[C@H](OC(=O)CCC)[C@@]1(O)[C@H]2OC(=O)[C@@]1(C)O, the inhibition is reported as -2.4%.
With CCCN1CCC[C@H](c2cccc(O)c2)C1 the inhibition was 10.7% (active).
In the case of O=C(O)CCCc1ccc(N(CCCl)CCCl)cc1, the inhibition is reported as 18% [setting not given] (active).
For NC1CCc2cc(O)c(O)cc2C1 (stereo not given), the inhibition was 60.4% (active).
For NN=C(N)N, the inhibition was 17.9% (active) and 6.7% (active).
With CCCN1CCO[C@@H]2c3cc(O)ccc3OC[C@H]21 the inhibition was 27.5% (active).
Cn1c(CCCC(=O)O)nc2cc(N(CCCl)CCCl)ccc21 was tested, and the inhibition was 87% (active).
In the case of CNc1ccc2oc(C[C@H]3O[C@@]4(CC[C@H]3C)O[C@H]([C@H](C)C(=O)c3ccc[nH]3)[C@H](C)C[C@H]4C)nc2c1C(=O)O, the inhibition is reported as 30.5% [setting not given] (active).
For O=c1[nH]c2ccccc2n1CCCN1CCC(n2c(=O)[nH]c3cc(Cl)ccc32)CC1, the inhibition was 4.5% [setting not given] (active).
In the case of C[C@H](Cc1ccc2c(c1)OC(C(=O)O)(C(=O)O)O2)NC[C@H](O)c1cccc(Cl)c1, the inhibition is reported as 13.4% (active).
In the case of NC(=NCCC[C@H](N)C(=O)O)N[N+](=O)[O-], the inhibition is reported as 7.4% (active).
In the case of NCC(CP(=O)(O)O)c1ccc(Cl)cc1 (stereo not given), the inhibition is reported as -10.6%.
In the case of CC(CCc1ccccc1)NC(C)C(O)c1ccc(O)cc1 (stereo not given), the inhibition is reported as 28.5% (active).
Nc1ccncc1 was tested, and the inhibition was 22.3% [setting not given] (active).
CN1CCC(c2c[nH]c3ccc(O)cc23)CC1 was tested, and the inhibition was 84% (active).
In the case of CC[C@@H](CO)NC(=O)[C@@H]1C=C2c3cccc4[nH]cc(c34)C[C@H]2N(C)C1, the inhibition is reported as 24.7% [setting not given] (active).
With CCCN(CCC)C1Cc2cc(OC)c(OC)cc2C1 the inhibition was 3.2% (active).
With NC(C(=O)O)c1cc(=O)[nH]o1 (stereo not given) the inhibition was 4.7% (active).
C[C@]12Cc3cn4c(nc3C=C1CCC1C2CC[C@@]2(C)[C@H]1CC[C@@]2(O)C#N)nc1ccccc14 (stereo not given in full) was tested, and the inhibition was -42.5%.
For C=CCN1CC[C@]23c4c5ccc(O)c4O[C@H]2/C(=N/NC(=O)c2ccccc2)CC[C@@]3(O)[C@H]1C5, the inhibition was 24.9% [setting not given] (active).
With NCC1(CC(=O)O)CCCCC1 the inhibition was 4.2% [setting not given] (active).
For C[Se]C[C@H](N)C(=O)O, the inhibition was -0.1%.
For NC(CCP(=O)(O)O)C(=O)O (stereo not given), the inhibition was 12.3% (active).
In the case of CC(C)(C)NCC(O)c1ccccc1Cl (stereo not given), the inhibition is reported as 6.8% (active).
In the case of Cc1ncsc1CCCl, the inhibition is reported as 12.9% (active).
With CP(=O)(O)C1=CCNCC1 the inhibition was -0.7%.
In the case of CC(C)NC(C)Cc1ccc(I)cc1 (stereo not given), the inhibition is reported as 19.1% [setting not given] (active).
For NC(=O)c1cc(N2CC2)c([N+](=O)[O-])cc1[N+](=O)[O-], the inhibition was 15.2% (active).
In the case of S=C(NC1CCCCC1)N1CCC(c2cnc[nH]2)CC1, the inhibition is reported as 4.8% (active).
Work on NC(CCCCCP(=O)(O)O)C(=O)O (stereo not given) yielded an inhibition of -4.7%.
With NC(Cc1cc(O)c(O)cc1O)C(=O)O (stereo not given) the inhibition was 30.1% (active).
In the case of O=C(Cc1ccc(Cl)c(Cl)c1)N1CCCCC1CN1CCCC1 (stereo not given), the inhibition is reported as 2.1% (active).
With CN1CCc2cc(O)cc3c2[C@H]1Cc1ccc(O)c(O)c1-3 the inhibition was 94% (active).
For CNCCc1c[nH]c2ccc(O)cc12, the inhibition was 55.9% [setting not given] (active).
In the case of NCCc1c[nH]c2ccc(C(N)=O)cc12, the inhibition is reported as 26.8% (active).
Work on COc1ccc2[nH]cc(CCN)c2c1 yielded an inhibition of -0.1% [setting not given].
